Where “and” joins values, the source holds several entries; their conditions need not be identical. Identical values can stand only once. Results filed as inconclusive are left out. Where a call stands in place of a potency, no number is given. Calls of active or inactive are those of the source. The call rests on the fitted dose curve.

Among the data in PubChem BioAssay (Tox21) are Potency values, retold here.
Potency means the concentration at half of the fitted maximal effect.

Chain of 5-hydroxytryptamine receptor 2A (Homo sapiens) (P28223 whole entry, looked up): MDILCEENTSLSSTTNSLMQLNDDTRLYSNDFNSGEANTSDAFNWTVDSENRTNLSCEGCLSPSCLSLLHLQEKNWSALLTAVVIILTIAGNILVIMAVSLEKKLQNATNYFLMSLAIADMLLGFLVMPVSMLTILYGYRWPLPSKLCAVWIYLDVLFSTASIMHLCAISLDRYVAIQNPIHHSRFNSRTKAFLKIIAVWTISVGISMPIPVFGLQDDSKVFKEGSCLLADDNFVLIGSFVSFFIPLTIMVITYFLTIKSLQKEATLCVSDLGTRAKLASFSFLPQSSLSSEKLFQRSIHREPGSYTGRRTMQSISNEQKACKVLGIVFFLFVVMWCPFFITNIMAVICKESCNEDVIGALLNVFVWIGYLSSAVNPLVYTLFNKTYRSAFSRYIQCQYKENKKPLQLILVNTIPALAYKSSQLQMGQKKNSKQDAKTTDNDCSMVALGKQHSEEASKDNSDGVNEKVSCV

In the test the target is 5-hydroxytryptamine receptor 2A (Homo sapiens) (UniProt P28223). The experiment in a line: 5-hydroxytryptamine receptor 2A (HTR2A) small molecule agonists, cell-based qHTS assay (AID 1963587). Further: nearly all actives have a fitted effect of over 30% in size. The note with it: HTR2A-CHO cells, calcium flux fluorescence, agonist mode; series mostly up to 76.8 µM. The text has this:
National Center for Advancing Translational Sciences [NCATS]
Division of Preclinical Innovation [DPI]
U.S. Environmental Protection Agency [EPA]
National Institutes of Environmental Health Sciences [NIEHS]
National Toxicology Program [NTP]
U.S. Food and Drug Administration [FDA]
The HTR2A receptor is a subtype of the 5-HT2 receptor that belongs to the serotonin receptor family and is a G protein-coupled receptor (GPCR). The HTR2A-CHO cell line stably expressing human 5-hydroxytryptamine receptor 2A (HTR2A) can be used for screening agonists of interactions between 5-HT2 and its ligands. The HTR2A-CHO calcium flux assay is a homogeneous fluorescence-based assay for detecting the intracellular calcium level using FDSS kinetic plate reader system.
HTR2A-CHO cells were dispensed at 2000 cells/3uL/well in 1536-well black-clear bottom plates using a Multidrop Dispenser. After the assay plates were incubated at a 37 C/5% CO2 incubator for 18 h, 3 uL of Dye Loading Buffer was transferred to the assay plate by a Flying Reagent Dispenser. The assay plates were incubated at 37 C for 1h. For agonist mode, 23 nL of compounds dissolved in DMSO, positive controls or DMSO only was transferred to the assay plate by a pin tool. The fluorescence intensity in the plates was measured using FDSS 7000EX kinetic plate reader for 2 min at 1 sec intervals.
For orientation: qHTS replaces the single test concentration by a dilution series.
Turning to `Cn1c([N+](=O)[O-])cnc1COC(N)=O`, the Potency result was “inactive”.
Take `CN(C)C(=O)Nc1ccc(Cl)c(Cl)c1`: the Potency result is “inactive”.
For the compound `CC(C)(C)C1CCC(O)CC1` (stereo not given), the Potency entry was “inactive”.
For `F[B-](F)(F)F`, the Potency entry was “inactive”.
With `C/C=C/c1ccc(OC)cc1`, the Potency result is “inactive”.
On to `COCC(C)O` (stereo not given), for which the Potency result was “inactive”.
On to `CC(C)(C)[C@@H](O)[C@@H](Cc1ccc(Cl)cc1)n1cncn1`, for which the Potency result is “inactive”.
As to `CCCCCCCCCCCCCC(=O)OC(C)C`, the Potency entry is “inactive”.
`C/C=C1/CC2C=CC1C2` (stereo not given): the Potency result is “inactive”.
The value for `CCc1cc(C(N)=S)ccn1` was “inactive”; that for `Nc1cc([N+](=O)[O-])ccc1C(=O)O` was “inactive”; that for `CC(C)OP(=O)(CP(=O)(OC(C)C)OC(C)C)OC(C)C` was “inactive”.
Take `Cc1cc(C)c(C)cc1C`: the Potency entry is “inactive”.
`CCCOC(=O)c1cc(O)c(O)c(O)c1`: the Potency result was “inactive”.
As to `CCCCCCCCCCCCCCCCCC(=O)OCC(O)CO` (stereo not given), the Potency entry is “inactive”.
Take `CCCCNC(N)=O`: the Potency entry is “inactive”.
With `CCCCCCCCOc1ccc(C(=O)c2ccccc2)c(O)c1`, the Potency entry was “inactive”.
For the compound `C=CCCCCCCCCC(=O)O`, the Potency entry was “inactive”.
As for `Cc1c(N(C)C)c(=O)n(-c2ccccc2)n1C`, the Potency entry is “inactive”.
The value for `C=C(C)OC(C)=O` was “inactive”.
On to `COc1ccc([N+](=O)[O-])cc1N`, for which the Potency result was “inactive”.
As for `Cc1ccccc1C=O`, the Potency entry was “inactive”.
Turning to `Oc1ccc(O)cc1`, the Potency entry is “inactive”.
The value for `CCCCOCCOCCO` was “inactive”.
As to `COc1ccc(C(=O)c2ccccc2O)c(O)c1`, the Potency result was “inactive”.
For the compound `CCCCC(CC)CO` (stereo not given), the Potency entry was “inactive”.
The value for `CCN=c1cc2oc3cc(NCC)c(C)cc3c(-c3ccccc3C(=O)OCC)c-2cc1C` was 5.47 µM (active) and 19.5 µM (active); that for `c1ccc2cc3c(ccc4ccccc43)cc2c1` was “inactive”; that for `CCOCCO` was “inactive”.
Consider `Clc1ccccn1`, for which the Potency result was “inactive”.
The value for `Nc1ccccc1[N+](=O)[O-]` was “inactive”; that for `CCCCCCCC/C=C\CCCCCCCC(=O)O` was “inactive”.
With `C=CCNCC=C`, the Potency result was “inactive”.
For the compound `CCCCCCCCCCCCc1ccccc1O`, the Potency result is “inactive”.
The value for `Cc1ccc(C(C)C)cc1` was “inactive”; that for `O=C(O)C1=NN(c2ccc(S(=O)(=O)O)cc2)C(=O)C1` was “inactive”.
Take `O=C(O)c1ccc2c(c1)C(=O)OC2=O`: the Potency entry is “inactive”.
The value for `CC(C)c1ccc(C(C)C)cc1` was “inactive”.
For the compound `CC(COc1ccccc1)N(CCCl)Cc1ccccc1` (stereo not given), the Potency result was “inactive”.
As to `Cc1cccc([N+](=O)[O-])c1C`, the Potency result was “inactive”.
